Laboratory results reported in PubChem BioAssay AID1508622 (National Center for Advancing Translational Sciences (NCATS), 2021).
The source made the active and inactive calls. Where a call stands in place of a potency, no number is given. Calls follow the shape of the dose curve; as a rule, active = well fitted activation curve with a large enough effect; inconclusive = small, poorly fitted or top-dose-only effect; inactive = no such curve, though single readings can be large or run the other way.

assay: Confirmatory qHTS for Identification of Small Molecule Activators of Huntingtin-Antisense Promoter Activity; conditions: HEK293 HTT-AS promoter firefly luciferase reporter, 24 h; series mostly up to 57.5 µM
Procedure, shortened: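 HEK293 luciferase reporter cells, 2,500/well, cultured 24 h, then exposed to compounds at up to 57.5 uM final for 24 h at 37C. Firefly luciferase luminescence read; normalized to vehicle (0%) and zero RLU (-100%).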
Potency is read from the fitted curve at half-maximal effect.

| Compound | Potency |
| --- | --- |
| CC(C)[C@H](CO)Nc1nc(Nc2ccc(C(=O)O)c(Cl)c2)c2ncn(C(C)C)c2n1 | inactive |
| Cn1c(Oc2ccc(F)cc2)nc2c1c(=O)n(Cc1ccccc1Cl)c(=O)n2C | inactive |
| COc1ccc(-c2nnc(C3CCN(C(=O)c4ccccc4F)CC3)o2)cc1 | inactive |
| Cc1ccccc1NC(=O)c1c(NC(=O)C(F)(F)F)sc2c1CCCCC2 | inactive |
| CSc1ccc(CCNc2ncnc3onc(C)c23)cc1 | inactive |
| CCOc1cc(CNCCSc2nnnn2-c2ccccc2)cc(Cl)c1OC | inactive |
| CCOc1ccc(NC(=O)c2ccc(F)c(S(=O)(=O)NCc3ccc4c(c3)OCO4)c2)cc1 | inactive |
| COc1ccc(NS(=O)(=O)c2ccc3c(c2)CC(C)N3C(=O)C2CCC2)cc1OC (stereo unspecified) | inactive |
| Cc1ccccc1OCc1ccc(-c2nc(C#N)c(NCc3cccnc3)o2)o1 | inactive |
| O=C(NCc1ccccc1)c1cc2ccc3cccnc3c2[nH]1 | 2.13 µM (active) |
| COc1ccc(N2CCN(C(CNC(=O)C(=O)NCCc3ccccc3)c3cccnc3)CC2)cc1 (stereo unspecified) | inactive |
| CCc1ccccc1N(C)C(=O)C1CCCN(c2ncnc3c2nc2n3CCCCC2)C1 (stereo unspecified) | inactive |
| O=C(c1ccc2c(c1)CCN2S(=O)(=O)c1ccc(Cl)cc1)N1CCN(c2ccccc2F)CC1 | inactive |
| CCc1ccc(NC(=O)CSc2nc(=O)n(Cc3cccnc3)c3c2CCC3)cc1 | inactive |
| O=C(CCn1cnc2onc(-c3ccc(F)cc3)c2c1=O)Nc1ccc(F)c(Cl)c1 | inactive |
| Cc1ccc(CCNC(=O)C2CCN(c3nnc(-n4cccc4CNc4ccc(C)cc4)s3)CC2)cc1 | inactive |
